In the library only some 7.6% were active in any assay of this set; here they are far more common.
NS3h inh CB: blocks HCV NS3 helicase binding to DNA. NS3h Cy5-dT15 DNA binding, fluorescence polarization. inhibition, % at 100 µM. actives 1.6% (n = 16,000);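 active = inhibition above the average over every tested compound plus 3 SD, cut at about 40% in these data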
Cy5 interf NS3h: counter-screen for HCV NS3 helicase inhibitors: fluorescence interference. Cy5-dT15 DNA with NS3h; actives lie on both sides; signal over control mean, under 1 quenches. fluorescence interference ratio at 100 µM. actives 6% (n = 16,000). AID 720488;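 active = compound fluorescence over control fluorescence at most 0.8, a quencher, or at least a set upper limit, an enhancer; inactive = ratio between 0.8 and the set upper limit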
Starred values were filed as active, the others as inactive.

SMILES	NS3h inh CB	Cy5 interf NS3h
Cc1ccnc(NC(=O)COc2cc(C)c(Cl)c(C)c2)c1	-8	0.98
O=C(C=C(O)c1ccc(F)cc1)C(F)(F)F	6	0.94
O=C1NC(=Nc2ccccc2)S/C1=C/c1ccc(O)cc1	8	1.3*
Cc1ccccc1C(=O)Nc1cccc(Oc2ccc3c(c2)C(=O)N(c2ccccc2)C3=O)c1	14	0.98
CCOC(=O)COc1ccc(/C=C2/C(=O)NN(c3ccc(I)cc3)C2=O)cc1OC	3	0.88
Cc1cccc(N2C(=O)C(=O)C(=C(O)c3ccccc3)C2c2cccc(F)c2)c1 (stereo not drawn)	4	0.98
Cn1c(=O)c(-c2nc3ccccc3[nH]2)c(O)c2ccccc21	6	1.1
C=CCNC(=O)C1CC(=O)N(c2ccc(Cl)cc2)C1 (stereo not drawn)	-3	0.99
Cn1c(=O)cc(-c2ccccc2)c2ccccc21	14	0.69*
CCN1C(=O)/C(=C\c2cn(-c3ccccc3)nc2-c2ccc(Br)cc2)SC1=S	7	1.1
COc1ccc(C(=O)Nc2ccncc2)cc1Br	21	0.86
Cc1cc(Cl)ccc1OCC(O)CN1CCCC1 (stereo not drawn)	1	1.1
CN1C(=O)/C(=C\c2ccc(-c3cc(Cl)cc(Cl)c3)o2)SC1=S	10	1
O=C(/C=C/c1ccc(/C=C/C(=O)c2cccc(N3C(=O)C=CC3=O)c2)cc1)c1cccc(N2C(=O)C=CC2=O)c1	16	1
O=[N+]([O-])c1ccc(-c2ncccc2O)cc1	14	0.92
CCOC(=O)Cc1csc(NC(=O)COc2ccc(-c3ccccc3)cc2)n1	13	0.78*
CCOC(=O)NC(Nc1ccc(F)cc1)C(Cl)(Cl)Cl (stereo not drawn)	2	0.92
O=C(Nc1c(C(=O)N2CCN(Cc3ccccc3)CC2)cnn1-c1ccccc1)c1cccc(F)c1	7	1.3*
COc1ccc(/C(N)=N\OC(=O)c2ccco2)cc1	5	0.97
CC(O)CNC(=O)C(=O)Nc1ccc(N(C)C)cc1 (stereo not drawn)	3	0.98
COc1ccc(C)cc1NC(=O)c1ccc(OC)c([N+](=O)[O-])c1	4	0.97
O=C(NNC(=O)c1cccnc1)c1ccc(Br)cc1	-3	1.1
O=C(COc1cccc2ccccc12)NCc1cccnc1	17	0.74*
CC1=C(C(=O)Nc2ccc(C)c(Cl)c2)C(c2cccc([N+](=O)[O-])c2)NC(=O)N1 (stereo not drawn)	1	0.9
CCCS(=O)(=O)C(=C(Nc1ccc(CC)cc1)Nc1ccc(CC)cc1)S(=O)(=O)CCC	-7	0.93
SMILES	NS3h inh CB	Cy5 interf NS3h
CC(=C(C#N)C#N)c1ccc2c(c1)OCO2	9	0.74*
Cc1cc(C(=O)n2cnc3c(N)ncnc32)co1	12	0.97
O=C(Nc1ccc2nn(-c3ccccc3)nc2c1)c1cccc(F)c1	-20	0.94
Cc1c(Cl)c([N+](=O)[O-])nn1CC(=O)N1CCCC1	-3	1
O=C(Nc1ccc(NC(=O)c2ccccc2Br)cc1)c1ccccc1Br	9	0.96
COc1ccc(C)cc1N(CC(=O)O)S(C)(=O)=O	0	1.1
COC(=O)c1cccc(-c2ccc(C=C3C(=O)N(C)C(=O)N(C)C3=O)o2)c1	7	1.1
Nc1cc[n+](CC(=O)c2ccccc2)cc1	-14	0.77*
CCN(CC)c1ccc(/C=C2\C(=O)NC(=S)N(c3ccc(F)cc3)C2=O)c(O)c1	2	1.1
O=C(Nc1ccc(-c2nc3ccccc3o2)c(O)c1)c1ccc(-c2cccc([N+](=O)[O-])c2)o1	-26	0.77*
CCCCNC(=O)C1CC(=O)N(c2ccc(CC)cc2)C1 (stereo not drawn)	7	1
O=C1/C(=C/c2ccccc2)S/C(=N\N=C/c2ccccc2)N1c1ccc(O)cc1	-2	1
O=C(COc1ccc2c(c1)oc(=O)c1ccccc12)c1ccccc1	-72	1.4*
O=[N+]([O-])c1ccc(CSc2nnc(-c3cccc(F)c3)n2-c2ccccc2)cc1	4	0.79*
O=C1C(Cl)=C(Nc2ccccc2)C(=O)N1c1cccc(Cl)c1Cl	14	0.94
Cc1ccc2cccc(OC(=O)c3ccc(Br)o3)c2n1	1	1
CS(=O)(=O)N1CCN(C(=O)c2ccccc2F)CC1	8	0.7*
COc1ccc(CCN2C(=O)/C(=C/c3c(NCCCn4ccnc4)nc4c(C)cccn4c3=O)SC2=S)cc1OC	7	0.89
Cc1ccc(C2=C/C(=C\c3ccc(-c4ccccc4C(=O)O)o3)C(=O)O2)cc1	24	0.79*
Cc1ccc(C(=O)N/C(=C\c2ccc(Cl)cc2)C(=O)NCC(C)C)cc1	41*	0.96
COc1ccc(S(=O)(=O)N(CC(=O)Nc2cccc3ccccc23)c2ccc(C)cc2)cc1OC	28	0.68*
